Results published in PubChem BioAssay (NCI).
Values joined by “and” are separate entries in the source; they are usually repeats but may differ in a detail not shown here. Equal entries are not always repeated. About 83,000 compounds went through this panel and 20% of them were active in at least one assay; those are over-represented in the sample as a whole.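 96-well plates, one dose, 48 hours. Percent growth reported; active if below 10.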

How the values were obtained:
Assay in all cases: NCI-60 one-dose screen, 48 h (100 = growth as untreated, 0 = no growth, -100 = all killed)
[1] = tested on: DU-145 prostate
[2] = tested on: K-562 leukemia
[3] = tested on: MALME-3M melanoma
[4] = tested on: MDA-MB-231 breast
[5] = tested on: RXF 393 renal
[6] = tested on: SF-268 CNS
[7] = tested on: SF-295 CNS
[8] = tested on: SF-539 CNS
[9] = tested on: UACC-257 melanoma
[10] = tested on: M14 melanoma

Measured: growth

CCCCCc1cc[n+](CC(=O)c2ccccc2)cc1
inactive: [1]; 10 µM unless noted 105% and 110% | [2]; 10 µM unless noted 113% and 104% | [3]; 10 µM unless noted 100% and 108% | [4]; 10 µM unless noted 104% and 106% | [5]; 10 µM unless noted 98.6% and 110% | [6]; 10 µM unless noted 103% and 107% | [7]; 10 µM unless noted 94.1% | [8]; 10 µM unless noted 96.3% and 102% | [9]; 10 µM unless noted 99% and 106% | [10]; 10 µM unless noted 100%

CCOCCC(=O)O
inactive: [1]; 10 µM unless noted 121% | [2]; 10 µM unless noted 108% | [3]; 10 µM unless noted 116% | [4]; 10 µM unless noted 105% | [5]; 10 µM unless noted 108% | [6]; 10 µM unless noted 112% | [7]; 10 µM unless noted 102% | [8]; 10 µM unless noted 102% | [9]; 10 µM unless noted 114% | [10]; 10 µM unless noted 102%

O=C1c2cccnc2-c2ncccc21
inactive: [1]; 10 µM unless noted 112% [100 µM] | [2]; 10 µM unless noted 115% [100 µM] | [3]; 10 µM unless noted 103% [100 µM] | [4]; 10 µM unless noted 118% [100 µM] | [5]; 10 µM unless noted 109% [100 µM] | [6]; 10 µM unless noted 106% [100 µM] | [7]; 10 µM unless noted 103% [100 µM] | [8]; 10 µM unless noted 104% [100 µM] | [9]; 10 µM unless noted 98% [100 µM] | [10]; 10 µM unless noted 104% [100 µM]

COc1ccc(-n2[nH]c3c(cnc4ccccc43)c2=O)cc1
inactive: [1]; 10 µM unless noted 95.8% and 101% | [2]; 10 µM unless noted 112% and 90.7% | [3]; 10 µM unless noted 63.7% and 105% | [4]; 10 µM unless noted 119% | [5]; 10 µM unless noted 110% and 98.3% | [6]; 10 µM unless noted 103% and 106% | [7]; 10 µM unless noted 86.9% and 92.7% | [8]; 10 µM unless noted 87.8% and 93.4% | [9]; 10 µM unless noted 109% | [10]; 10 µM unless noted 92.3% and 104%

Cc1onc(-c2c(F)cccc2Cl)c1-c1ncc(-c2ccc(Cl)cc2)o1
inactive: [1]; 10 µM unless noted 97.2% and 50.2% | [2]; 10 µM unless noted 27.9% and 21.5% | [3]; 10 µM unless noted 60.2% and 46.6% | [4]; 10 µM unless noted 54.1% and 46.3% | [5]; 10 µM unless noted 89.9% and 52.7% | [6]; 10 µM unless noted 66.2% and 49.8% | [7]; 10 µM unless noted 43.8% and 42.2% | [8]; 10 µM unless noted 68% and 36.5% | [9]; 10 µM unless noted 22.5% | [10]; 10 µM unless noted 54.8% and 46.6%

O=C(O)/C=C/C=C/c1ccccc1
inactive: [1]; 10 µM unless noted 106% and 109% | [2]; 10 µM unless noted 114% and 110% | [3]; 10 µM unless noted 103% and 114% | [4]; 10 µM unless noted 101% and 106% | [5]; 10 µM unless noted 113% and 120% | [6]; 10 µM unless noted 101% | [7]; 10 µM unless noted 105% and 101% | [8]; 10 µM unless noted 96.7% and 98.6% | [9]; 10 µM unless noted 102% and 93.2% | [10]; 10 µM unless noted 101%

O=C(c1ccc(Cl)cc1)C1C(c2ccccc2)C1[N+](=O)[O-] (stereo not drawn)
inactive: [1]; 10 µM unless noted 105% | [2]; 10 µM unless noted 92.7% | [3]; 10 µM unless noted 104% | [4]; 10 µM unless noted 91.2% | [5]; 10 µM unless noted 106% | [6]; 10 µM unless noted 98.1% | [7]; 10 µM unless noted 103% | [8]; 10 µM unless noted 103% | [9]; 10 µM unless noted 105% | [10]; 10 µM unless noted 102%

O=c1ccn2c(n1)OC1CC2OC1COC(c1ccccc1)(c1ccccc1)c1ccccc1 (stereo not drawn)
inactive: [1]; 10 µM 115% | [1]; 100 µM 99.1% | [2]; 10 µM 102% | [2]; 100 µM 50.4% | [3]; 10 µM 119% | [3]; 100 µM 95% | [4]; 10 µM 111% | [4]; 100 µM 82.1% | [5]; 10 µM 107% | [5]; 100 µM 75.8% | [6]; 10 µM 119% | [6]; 100 µM 76.3% | [7]; 10 µM 118% | [7]; 100 µM 67.1% | [8]; 10 µM 110% | [8]; 100 µM 48.8% | [9]; 10 µM unless noted 93.8% [100 µM] | [10]; 10 µM 112% | [10]; 100 µM 46.1%

Clc1ccc2sc(-c3ccccc3)nc2c1
inactive: [1]; 10 µM unless noted 113% | [2]; 10 µM unless noted 92.9% | [3]; 10 µM unless noted 104% | [4]; 10 µM unless noted 80.3% | [5]; 10 µM unless noted 103% | [6]; 10 µM unless noted 96% | [7]; 10 µM unless noted 100% | [8]; 10 µM unless noted 95.5% | [9]; 10 µM unless noted 65.6% | [10]; 10 µM unless noted 102%

CCCCCCC(C)CC1=C(O)c2ccccc2C(=O)C1=O (stereo not drawn)
inactive: [1]; 10 µM unless noted 45.2% | [2]; 10 µM unless noted 31.1% | [3]; 10 µM unless noted 54.9% | [4]; 10 µM unless noted 66.2% | [5]; 10 µM unless noted 60% | [6]; 10 µM unless noted 53.2% | [7]; 10 µM unless noted 35.4% | [8]; 10 µM unless noted 34% | [9]; 10 µM unless noted 38.2% | [10]; 10 µM unless noted 44.1%

N=C(N=C(N)N)N1CCOCC1
inactive: [1]; 10 µM unless noted 102% and 106% | [2]; 10 µM unless noted 106% and 112% | [3]; 10 µM unless noted 90.6% and 108% | [4]; 10 µM unless noted 104% and 99.2% | [5]; 10 µM unless noted 111% | [6]; 10 µM unless noted 104% and 102% | [7]; 10 µM unless noted 110% and 96.9% | [8]; 10 µM unless noted 105% and 95.9% | [9]; 10 µM unless noted 107% and 104% | [10]; 10 µM unless noted 91.1% and 97.2%

CCc1ccccc1-n1[nH]c(C)c(C=N)c1=O
inactive: [1]; 10 µM unless noted 118% | [2]; 10 µM unless noted 96.5% | [3]; 10 µM unless noted 94.4% | [4]; 10 µM unless noted 106% | [5]; 10 µM unless noted 103% | [6]; 10 µM unless noted 114% | [7]; 10 µM unless noted 99.3% | [8]; 10 µM unless noted 100% | [9]; 10 µM unless noted 116% | [10]; 10 µM unless noted 109%

CC(C)=NOC(C)C(=O)O (stereo not drawn)
inactive: [1]; 10 µM unless noted 147% | [2]; 10 µM unless noted 76.5% | [3]; 10 µM unless noted 112% | [4]; 10 µM unless noted 99.8% | [5]; 10 µM unless noted 116% | [6]; 10 µM unless noted 101% | [7]; 10 µM unless noted 93.1% | [8]; 10 µM unless noted 102% | [9]; 10 µM unless noted 92.9% | [10]; 10 µM unless noted 94.4%

S=c1nc[nH]c2nc[nH]c12
inactive: [1]; 10 µM 44.3% | [1]; 50 µM 25.3% | [2]; 10 µM unless noted 11.9% [50 µM] | [3]; 10 µM 50.1% | [3]; 50 µM 17.4% | [4]; 10 µM 42.9% | [4]; 50 µM 40.2% | [5]; 10 µM 62.8% | [5]; 50 µM 59.7% | [6]; 10 µM 39.2% | [6]; 50 µM 24.7% | [7]; 10 µM 11.4% | [7]; 50 µM 18.1% | [8]; 10 µM 31.2% | [8]; 50 µM 14.4% | [9]; 10 µM 44.2% | [9]; 50 µM 29.7% | [10]; 10 µM 14.1% | [10]; 50 µM 15.6%

Cc1cccc(Cl)c1N
inactive: [1]; 10 µM unless noted 109% | [2]; 10 µM unless noted 107% | [3]; 10 µM unless noted 111% | [4]; 10 µM unless noted 114% | [5]; 10 µM unless noted 126% | [6]; 10 µM unless noted 105% | [7]; 10 µM unless noted 102% | [8]; 10 µM unless noted 111% | [9]; 10 µM unless noted 95.5% | [10]; 10 µM unless noted 105%

COC(=O)c1nc(=S)[nH]c(C(=O)OC)c1C(=O)c1ccccc1
inactive: [1]; 10 µM unless noted 116% | [2]; 10 µM unless noted 111% | [3]; 10 µM unless noted 97.1% | [4]; 10 µM unless noted 93.5% | [5]; 10 µM unless noted 99.2% | [6]; 10 µM unless noted 108% | [7]; 10 µM unless noted 103% | [8]; 10 µM unless noted 87.8% | [9]; 10 µM unless noted 123% | [10]; 10 µM unless noted 113%

CC(=O)c1cc2ccccc2o1
inactive: [1]; 10 µM unless noted 112% | [2]; 10 µM unless noted 97.9% | [3]; 10 µM unless noted 107% | [4]; 10 µM unless noted 99.9% | [5]; 10 µM unless noted 119% | [6]; 10 µM unless noted 106% | [7]; 10 µM unless noted 103% | [8]; 10 µM unless noted 89% | [9]; 10 µM unless noted 114% | [10]; 10 µM unless noted 99.5%

N#CC1c2ccccc2C=CN1C(=O)c1ccccc1 (stereo not drawn)
inactive: [1]; 10 µM unless noted 108% and 94.1% | [2]; 10 µM unless noted 99.6% and 112% | [3]; 10 µM unless noted 94.8% and 108% | [4]; 10 µM unless noted 96% and 94.1% | [5]; 10 µM unless noted 136% and 118% | [6]; 10 µM unless noted 111% and 84.8% | [7]; 10 µM unless noted 101% and 93.3% | [8]; 10 µM unless noted 112% and 86.6% | [9]; 10 µM unless noted 103% and 113% | [10]; 10 µM unless noted 99.9% and 98.7%

O=C(O)c1c2c(nc3ccccc13)Cc1ccccc1-2
inactive: [1]; 10 µM unless noted 108% and 94.4% | [2]; 10 µM unless noted 115% and 99.1% | [3]; 10 µM unless noted 105% and 86.8% | [4]; 10 µM unless noted 107% and 102% | [5]; 10 µM unless noted 182% and 114% | [6]; 10 µM unless noted 95.4% and 86.9% | [7]; 10 µM unless noted 104% and 81.9% | [8]; 10 µM unless noted 116% and 91.4% | [9]; 10 µM unless noted 85.8% and 103% | [10]; 10 µM unless noted 91.5% and 96%

CCOC(=O)c1csc(N)n1
inactive: [1]; 10 µM unless noted 105% and 104% | [2]; 10 µM unless noted 101% and 102% | [3]; 10 µM unless noted 112% and 108% | [4]; 10 µM unless noted 107% and 98.7% | [5]; 10 µM unless noted 100% | [6]; 10 µM unless noted 108% and 96.7% | [7]; 10 µM unless noted 99.8% and 92.5% | [8]; 10 µM unless noted 94.8% and 101% | [9]; 10 µM unless noted 87.3% | [10]; 10 µM unless noted 118% and 98.3%

CC1(C)OC(=O)C(=Cc2ccc(C#N)cc2)C(=O)O1
inactive: [1]; 10 µM unless noted 109% and 107% | [2]; 10 µM unless noted 101% and 96.7% | [3]; 10 µM unless noted 110% and 99.3% | [4]; 10 µM unless noted 113% and 123% | [5]; 10 µM unless noted 102% | [6]; 10 µM unless noted 104% and 102% | [7]; 10 µM unless noted 103% and 97.7% | [8]; 10 µM unless noted 111% and 105% | [9]; 10 µM unless noted 72.2% and 96.3% | [10]; 10 µM unless noted 106% and 105%
